According to PubChem BioAssay (Tox21):
Results filed as inconclusive are left out. A call without a number means that no potency is given here. A structure can be active in one record and inactive in another. The source made the active and inactive calls. Calls follow the shape of the dose curve; as a rule, active = well fitted activation curve with a large enough effect in the repeat runs; inconclusive = weak or mixed curves; inactive = flat fitted curve, though single readings scatter.
Potency is read from the fitted curve at half-maximal effect.

Assay: A CellTox Green Cytotoxicity Assay to monitor cytotoxicity in HEK293 cells - 32 hour (AID 1224881); also: nearly all actives have a fitted effect of over 40% in size
Conditions: CellTox Green fluorescence; series mostly up to 76.8 µM; cytotoxicity increase: at the top concentration
From the text: National Center for Advancing Translational Sciences [NCATS]
NIH Chemical Genomics Center [NCGC]
U.S. Environmental Protection Agency [EPA]
National Institutes of Environmental Health Sciences [NIEHS]
National Toxicology Program [NTP]
Cell-based models are critical for drug discovery. Determining the natural cytotoxic effects resulting from test compounds is an essential research activity. A CellTox Green Cytotoxicity Assay to monitor cytotoxicity in real time of continues cell culture during 40 hours of the compound treatment was used to screen Tox21 10K library compounds in Hek293 cells. CellTox Green Cytotoxicity Assay is a nonlytic, homogeneous, biofluorescent method to measure cytotoxicity in cell culture after experimental manipulation. The assay system uses a proprietary asymmetric cyanine dye that is excluded from viable cells but preferentially stains the dead cell's DNA. […] Viable cells produce no appreciable increases in fluorescence. Therefore, the fluorescence signal produced by the binding interaction with dead cell DNA is proportional to cytotoxicity.
The mixture of Hek293 cell suspension and reagents were dispensed at 600cells/6 ul/well in 1536-well tissue culture treated black solid bottom plates using a Multidrop dispenser. After the assay plates were incubated at a 37 C/5% CO2 incubator for 5 hours, 23 nL of compounds dissolved in DMSO, positive and negative controls was transferred to the assay plate by a pintool work station. The plates were incubated at 37 C for 40 hours. The fluorescence intensity were measured at 0h, 8h, 16h, 24h, 32h and 40h time points using ViewLux plate reader during compound treatment.
In the case of `Cc1ccc(S(=O)(=O)N=C=O)cc1`, the Potency is reported as “inactive”. For `C=C(C)[C@H]1CC=C(C)C(=O)C1`, the Potency was “inactive”. For `Cc1ccc([N+](=O)[O-])cc1S(=O)(=O)O`, the Potency was “inactive”. For `CCNc1cccc(C)c1`, the Potency was “inactive”. With `CC(=O)c1ccc(O)cc1` the Potency was “inactive”. In the case of `CC(=O)Oc1ccc(C)cc1`, the Potency is reported as “inactive”. In the case of `O=[N+]([O-])c1ccc2nc[nH]c2c1`, the Potency is reported as “inactive”. With `COc1ccc(OC)cc1` the Potency was “inactive”. For `CC(C)(C#N)c1cc(Cn2cncn2)cc(C(C)(C)C#N)c1`, the Potency was “inactive”. For `Nc1ccc(Cl)c(N)c1`, the Potency was “inactive”. For `CC(=O)CC(C)(C)O`, the Potency was “inactive”. With `Cc1ccc2ncccc2c1` the Potency was “inactive”. For `CC(C)CC(C)O` (stereo not given), the Potency was “inactive”. In the case of `CCNc1ccccc1`, the Potency is reported as “inactive”. With `CC(C)CCCCCCCOC(=O)CCCCC(=O)OCCCCCCCC(C)C` the Potency was “inactive”. For `CCCCCCCCCCCCCCCCO`, the Potency was “inactive”. In the case of `CC(CCO)CC(C)(C)C` (stereo not given), the Potency is reported as “inactive”. For `CNC(=O)Oc1ccc2c(c1)[C@]1(C)CCN(C)[C@@H]1N2C`, the “cytotoxicity increase” value was 15.8% (inactive). For `CN(C)CCOC(=O)COc1ccc(Cl)cc1`, the Potency was “inactive”. For `CC1(C)CC(N)CC(C)(CN)C1` (stereo not given), the Potency was “inactive”. For `CC(C)CC(=O)CC(C)CC(C)C` (stereo not given), the Potency was “inactive”. With `COCCCN` the Potency was “inactive”. For `CC(C)c1cccc(C(C)C)c1`, the Potency was “inactive”. For `NCCCCCCN`, the Potency was “inactive”. For `CCO[Si](CCCN)(OCC)OCC`, the Potency was “inactive”. In the case of `CCOC(=O)n1ccn(C)c1=S`, the Potency is reported as “inactive”. With `CCOCC(=O)O` the Potency was “inactive”. For `CCCCCCCCCCO`, the Potency was 39 µM (active) and inactive. In the case of `CCCCCCO`, the Potency is reported as “inactive”. For `NC(=S)NNC(N)=S`, the Potency was “inactive”. In the case of `OCc1cccc(Oc2ccccc2)c1`, the Potency is reported as “inactive”. In the case of `O=C(O)/C=C/C(=O)O`, the Potency is reported as “inactive”. In the case of `C=C(C)C(=O)OCC(C)C`, the Potency is reported as “inactive”. With `CCO[Si](CCC#N)(OCC)OCC` the Potency was “inactive”. In the case of `CN(C)c1ccc(Cc2ccc(N(C)C)cc2)cc1`, the Potency is reported as “inactive”. For `CN1C(=O)CC[C@H]1c1cccnc1`, the Potency was “inactive”. For `CCOC(=O)c1ccc(N)cc1`, the Potency was “inactive”. For `O=S(=O)(O)c1ccc(N=Nc2c(O)ccc3cc(S(=O)(=O)O)ccc23)cc1`, the Potency was “inactive”. In the case of `Cc1ccc(C(C)C)c(O)c1`, the Potency is reported as “inactive”. For `O=C1CCCC1`, the Potency was “inactive”.
